Screening data as filed in PubChem.
Rows were chosen to be rich in hits. Some 0.34% of all compounds tested hit in one or more screens of this group.
BCR signal inh: inhibitors of chronic active B-cell receptor signaling; ABC-DLBCL IkBa-CBG/CBR reporter, luminescence ratio, 4 h; Potency, µM (series often up to 46.1 µM), for the others: at the highest dose activity change, negative = inhibition, usual class: inhibitors; actives 0.05% (n = 340,000); active = well fitted inhibition curve with a large enough effect in the signal ratio, with a control signal flat, not every such curve was filed as active; inconclusive = small, poorly fitted or top-dose-only effect, or effect the other way, or a change in a side signal; the % refers to the signal ratio;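 note: potency is the fitted concentration of half-maximal effect; plate controls were basal doxycycline-induced cells for no effect and cells given 10 µM MG132 for full effect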
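Compounds up to 46 uM were incubated four hours with TMD8 cells whose green CBG68 luciferase is fused to IkappaBalpha; red CBR luminescence normalised the signal, and concentration-effect curves were fitted to fusion, red and ratio data.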
Pin1 inh: human Pin1 inhibition; Pin1 FP peptide displacement, HiFluor488, 10 min; Q13526; Potency, µM (titrated, usually from 115 µM), for inactives: top-dose activity, negative = inhibition, hits mostly inhibitors; AID 504891; actives 0.009% (n = 390,000); active = well fitted inhibition curve with a large enough effect in the polarisation, with a control signal flat, not every such curve was filed as active; inconclusive = small, poorly fitted or top-dose-only effect, or effect the other way, or a change in a side signal; inactive = no such curve, though single readings can be large or run the other way; the % refers to the polarisation; note: potency is the fitted concentration of half-maximal effect
Target sequence (Q13526 whole entry, looked up): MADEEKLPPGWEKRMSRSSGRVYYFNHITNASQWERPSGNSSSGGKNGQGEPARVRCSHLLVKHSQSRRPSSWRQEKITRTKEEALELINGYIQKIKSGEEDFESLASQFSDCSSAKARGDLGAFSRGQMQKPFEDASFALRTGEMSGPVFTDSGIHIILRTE
Tb PFK inh: T. brucei PFK enzyme inhibition; O15648; T. brucei PFK, ADP-Glo luminescence; AID 485367; Potency, µM (doses to about 57.5 µM), for inactives: top-dose activity, negative = inhibition, usual class: inhibitors; actives 0.17% (n = 330,000);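 note: potency is the fitted concentration of half-maximal effect; 0% = uninhibited 1x PFK enzyme wells and -100% = no-enzyme wells; nearly all actives have a fitted effect of over 60% in size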
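Compounds were pin-transferred as a titration series up to 57 uM into substrate buffer (0.5 mM F6P, 0.1 mM ATP, pH 8.0), then 1.25 nM PFK was added and reactions ran 45 min before ADP-Glo detection.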
PI4K2A block: PI4K2A (human) kinase inhibition; AID 1346378; purified PI4K2A, ADP-Glo luminescence, 1 h; active compounds read low; Q9BTU6; actives 0.13% (n = 420,000); activity change, negative = inhibition, % at 76.9 µM; in the data active = activity change below about -50%; inconclusive = mostly about -30% to -49%;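 note: -100% = wells without enzyme as full effect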
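PI4K2A activity was measured by ADP-Glo luminescence: enzyme (4 ug/mL stock) and phosphatidylinositol (1.2 mM stock) in Tris pH 7.5/MgCl2/EGTA/Triton X-100 buffer were reacted with ATP (300 microM stock) for one hour at ambient temperature.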
PGK inhibitor: blocks T. brucei phosphoglycerate kinase; P07378; PGK/GAPDH coupled, Kinase-Glo luminescence, 60 min; Potency, µM (top dose mostly 57.5 µM), without a hit: top-dose activity change, negative = inhibition, hits mostly inhibitors; actives 0.043% (n = 380,000); AID 602233; note: potency is the fitted concentration of half-maximal effect; nearly all actives have a fitted effect of over 60% in size
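Luminescent ATP detection (Kinase-Glo Plus) follows a 60-minute room-temperature incubation, with wells lacking PGK as controls. Buffer: 100 mM TEA (pH 7.6), 5 mM MgCl2, 0.01% Tween-20. Coupling enzyme GAPDH (100 nM final) supplies unstable 1,3-BPG in-well.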
Numbers without * were called inactive; i = inactive; ? = inconclusive; · = no result shown; ! = repeats disagree. Unless noted, calls come from the whole dose curve; as a rule, active = well fitted curve in the direction sought with a large enough effect; inconclusive = small, poorly fitted or top-dose-only effect, or another doubt; inactive = no such curve, though single readings can be large; an effect the other way counts as inactive or inconclusive. Unless noted, % is set by controls: 0 for no effect and ±100 for the full control effect.

SMILES	BCR signal inh	Pin1 inh	Tb PFK inh	PI4K2A block	PGK inhibitor
Cc1ccc(C2Cc3cc(O)c(O)cc3CN2)cc1 (centres undefined)	·	-8.7%	·	0.2	i
CC(=O)Nc1cccc(OCc2cccc(C3Nc4ccccc4C(=O)N3Cc3ccco3)c2)c1 (centres undefined)	·	51.7%	·	·	·
S=C(NCCCNc1ccc(Br)cn1)NCCCc1cnc[nH]1	·	-1.5%	·	·	·
CC(=O)Nc1ccc(NC2=CC(=O)c3ccccc3C2=O)cc1	-5.6%	-5.1%	1.8%	-11.5	-9.8%
O=[S+]([O-])(c1ccc(-c2ccccc2)cc1)N1CCN([S+](=O)([O-])c2ccc3c(c2)OCCO3)CC1	·	3.0%	·	·	·
COc1ccc(C(=O)NNC(=O)c2ccccn2)cc1	?	-3.3%	15.1µM*	-85.1*	?
CCOC(=O)c1ccc(Nc2cnc3ccccc3n2)cc1	?	14.6%	-1.3%	-1.7	4.9%
CCCc1ncc(C(=O)O)s1	·	·	·	-0.3	·
COc1cc(OC)c(OC)cc1/C=C1/C(=O)NC(=O)N(Cc2ccccc2)C1=O	-0.9%	27.6%	7.2%	-52.7*	-1.5%
CCCCCCNC(=O)N[C@H](C(=O)NCCC[C@H]1CN2C(=NC[C@H]2C)N1CCC(c1ccccc1)c1ccccc1)C(C)O (some centres undefined)	17.8µM*	·	-18.6%	·	·
O=C1C=C(Nc2ccc(O)cc2)C(=O)c2ccccc21	?	?	?	-56.1*	?
COc1ccc(-c2ccc3ncnc(NCc4nc(C)cs4)c3c2)cc1OC	·	-2.9%	·	·	·
CCCCOc1cc(=O)[nH]c(=O)[nH]1	8.9%	1.8%	-11.4%	-51.2*	-1.1%
CN(C)c1cccc(N2CCN(c3nn4c(=O)c5ccccc5nc4s3)CC2)c1	·	2.9%	·	·	·
COc1ccc(C2Nc3ccccc3C(=O)N2Cc2ccco2)cc1COc1ccccc1 (centres undefined)	·	20.9%	·	·	·
Cc1ccc(NC2=CC(=O)C(=O)c3ccccc32)cc1	?	-13.2%	-3.4%	-66.3*	0.0%
Cc1ccc(C(=O)O/N=C(\N)c2ccccn2)c(C)c1	?	-3.0%	?	-84.8*	15.8µM*
Cc1cc(-c2ccccc2)n(-c2cc(N/N=C/c3ccccc3O)ncn2)n1	14.6µM*	2.2%	?	2.4	3.2%
Cc1cc2c(s1)c1cnn(Cc3ccc(C(=O)O)cc3)c(=O)c1n2C	·	-4.3%	·	·	·
O=C(Nc1c(-c2ccccc2)[nH][nH]c1=O)c1ccccc1	·	·	·	-21.6	·
CCn1nc(-c2cccs2)nc2c(=O)n(C)c(=O)nc1-2	?	?	-3.3%	-60.7*	?
COc1cc(SC)ccc1C(=O)Nc1nc2ccccc2[nH]1	?	2.1%	-25.6%	-74.3*	?
CN(C)c1ccc(-c2[nH][nH]c(=O)c2NC(=O)c2ccccn2)cc1	·	·	·	-63.6*	·
COc1cc(OC)cc(C(=O)O/N=C(\N)c2ccccn2)c1	?	-8.2%	-0.7%	-1.7	-2.4%
COc1ccc(C(=O)O/N=C(\N)c2ccccn2)cc1	?	-1.8%	15.1µM*	-89.7*	11.2µM*
SMILES	BCR signal inh	Pin1 inh	Tb PFK inh	PI4K2A block	PGK inhibitor
Cc1ccc(-c2nnc(N3CCC(C(N)=O)CC3)s2)cc1	·	-7.8%	·	·	·
COc1ccccc1C(=O)O/N=C(\N)c1ccccn1	?	1.1%	-29.2%	-11.6	-13.3%
CC(=O)Nc1sc2c(c1-c1ccccc1)CCNC2	·	-4.0%	·	·	·
N#Cc1nc(Nc2cc(F)cc(F)c2)c2ncn(CCCN3CCCC3)c2n1	·	6.7%	·	·	·
CCn1nc(/C=C/c2ccccc2)nc2c(=O)n(C)c(=O)nc1-2	?	-18.9%	3.8%	-69.0*	?
NC(=O)C1CCN(c2ncc(-c3ccc(Br)cc3)s2)CC1	·	1.7%	·	·	·
COc1ccc(Br)cc1CNc1ccc(O)cc1	-0.5%	?	-4.8%	-50.1*	-5.6%
Cc1[nH]c(=O)[nH]c(=O)c1/C=N/NC(=O)[C@H](CC(C)C)NC(=O)OC(C)(C)C	?	-4.8%	-2.7%	-1.7	-0.2%
COc1ccccc1CNC(=O)COC(=O)c1cc(-c2ccco2)nc2ccccc12	?	?	?	-52.7*	·
CCC(C(=O)O)c1ccc(N2Cc3ccccc3C2=O)cc1 (centres undefined)	·	·	·	-5.4	·
